Most compounds without a hit are left out; they make up all but 2.4% or so of the library.
D2 PAM-1 – positive allosteric modulators of human D2 dopamine receptor. P14416. potentiation, % (test concentration not listed). actives 0.23% (n = 360,000). DiscoveRx D2 beta-arrestin cells, luminescence, 90 min; 100% = 57 uM dopamine signal; in the data active means potentiation above about 50%; inconclusive means mostly about 30% to 49%
Target sequence (P14416 whole entry, looked up): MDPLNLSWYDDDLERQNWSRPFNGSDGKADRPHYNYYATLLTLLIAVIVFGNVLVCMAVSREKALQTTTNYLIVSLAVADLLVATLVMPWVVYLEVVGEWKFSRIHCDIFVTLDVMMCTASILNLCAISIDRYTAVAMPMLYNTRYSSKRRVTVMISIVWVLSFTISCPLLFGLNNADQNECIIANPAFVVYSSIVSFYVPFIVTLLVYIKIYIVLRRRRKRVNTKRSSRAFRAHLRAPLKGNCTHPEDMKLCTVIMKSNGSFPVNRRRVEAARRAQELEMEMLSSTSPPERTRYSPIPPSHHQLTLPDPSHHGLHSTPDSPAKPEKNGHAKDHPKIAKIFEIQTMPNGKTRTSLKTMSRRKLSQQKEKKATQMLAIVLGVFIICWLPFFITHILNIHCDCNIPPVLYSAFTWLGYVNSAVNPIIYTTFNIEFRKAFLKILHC
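PathHunter D2 cells, attached overnight at 37 deg C, received compound in DMSO plus dopamine at EC20 (50 nM final) for 90 min at 37 deg C. Beta-arrestin recruitment was read as luminescence after 1 h with detection reagent at ambient temperature.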
D2 ag-1 – activates the human D2 dopamine receptor. actives 0.084% (n = 360,000). DiscoveRx PathHunter D2 beta-arrestin, luminescence, 90 min; 100% = 57 uM dopamine signal. activation, % (no concentration beside the values); in the data active means activation above about 40%; inconclusive means between about 15% and that limit
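DiscoveRx PathHunter D2 beta-arrestin cells (2,100/well) attached overnight, then compound-stimulated 90 min at 37 C in HBSS/10 mM HEPES/0.1% Tween-20 buffer; beta-galactosidase complementation read by luminescence after 1 h at ambient temperature. Dopamine 57 uM final (EC100) as control.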
D2 PAM-2 – positive allosteric modulators of human D2 dopamine receptor; potentiation, % at 10 µM; HEK293 T-REx D2, calcium flux, EC20 dopamine potentiation; actives 0.34% (n = 340,000);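 active means potentiation over 3 SD above the plate norm, cut at about 30% in these data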; further: 0% is about no effect
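Primary screen. Calcium kinetics in induced HEK293 T-REx D2 cells: compound pre-addition 180 s, EC20 dopamine, 180 s more.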
D2 ag-2 – agonists of human D2 dopamine receptor; P14416; HEK293 T-REx D2 cells, calcium flux agonist mode; activation, % at 2 µM; actives 0.53% (n = 340,000);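 active means activation over 3 SD above normal in the single-dose calcium agonist read, cut at about 30% in these data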; further: 0% is about no effect
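In this primary screen, compounds producing a positive calcium signal within 180 s of addition to tetracycline-induced, force-coupled HEK293 Trex D2 cells are flagged; cells are dye-loaded with a no-wash calcium kit beforehand.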
D2 antag – antagonists of human D2 dopamine receptor; P14416; actives 2% (n = 340,000); HEK293 TREx D2 cells, calcium flux, dopamine EC80; inhibition, % at 10 µM; in the data active means inhibition above about 30%; inactive means below that, where a call was filed; further: 0% is about no effect
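Measurement of antagonist activity uses fluorescent calcium dye in inducible HEK293 T-REx D2 cells: 10 s baseline, compound addition with 180 s read, EC80 dopamine addition with a further 180 s read.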
Active calls of the source: *; ? = inconclusive; . = no result given.

SMILES | D2 PAM-1 | D2 ag-1 | D2 PAM-2 | D2 ag-2 | D2 antag
N#CC1=C(N)Oc2cc(O)c(Cl)cc2C1c1ccccc1F (stereo unspecified) | 19 | 8 | -4 | 44* | -29
Cc1ccc(CN2CCN(C(=O)C3CCC3)CC2)cc1 | -10 | 2 | -1 | 0 | -14
CCOC(=O)c1c(-c2ccc(C)cc2)cn2ccccc12 | -16 | -2 | -9 | 1 | 7
CCOC(=O)C1CCN(CC(O)COc2ccc(C(C)(C)C)cc2)CC1 (stereo unspecified) | -7 | ? | 6 | 0 | 26
Cn1c(C(=O)Nc2ccc3c(c2)OCO3)cc2c(=O)n(C)c3ccccc3c21 | -1 | -1 | 31* | -1 | 15
COc1ccc(NC(=O)c2cc(S(=O)(=O)N3CCCC3)oc2C)cc1 | -15 | -4 | 31* | -2 | -14
COc1ccc(CCN2C(=O)c3[nH]nc(-c4ccccc4O)c3C2c2ccccc2)cc1 (stereo unspecified) | . | . | 13 | 0 | .
CCOC(=O)C1(C)CCN1C(=O)c1cccc(Cl)c1 (stereo unspecified) | 4 | 42* | . | . | .
COc1cccc(CCNc2ncnc3c2nnn3C)c1 | . | . | 16 | 1 | .
O=C(O)c1cccc(-n2c(/C=C/c3cccc([N+](=O)[O-])c3)nc3ccccc3c2=O)c1 | 1 | -2 | 10 | 0 | 11
CCOc1cccc2sc(N(Cc3cccnc3)C(=O)C3CCCCC3)nc12 | . | . | 0 | -1 | .
COc1ccccc1NC(=S)N(CCCN(C)C)Cc1cc2cc3c(cc2[nH]c1=O)OCO3 | -3 | -4 | 15 | . | -7
Oc1ccc2ccccc2c1C=NC12CN3CCN(CN(C3)C1)C2 | 102* | 11 | . | . | .
O=C(Nc1nncs1)c1ccc(Br)c(S(=O)(=O)N2CCCC2)c1 | -3 | -2 | -2 | 0 | 56*
COC(=O)c1ccc(OCC2c3cc(OC)c(OC)cc3CCN2C(=O)COc2ccc(Cl)cc2)cc1 (stereo unspecified) | . | . | -9 | 0 | .
COc1ccc(S(=O)(=O)NCC(c2ccco2)N2CCN(c3ccccc3F)CC2)cc1C (stereo unspecified) | . | . | 9 | 0 | .
O=C(NCc1nc2ccccc2n1Cc1ccccc1Cl)c1ccccc1 | . | . | 3 | . | .
Cc1ccc(NS(=O)(=O)c2cccc(C(=O)NC3CCN(Cc4ccccc4)CC3)c2)c(C)c1 | -3 | 0 | . | . | .
COCCn1nnnc1C(c1ccc(O)c(OC)c1)N1CCc2ccccc2C1 (stereo unspecified) | -1 | 2 | -18 | 1 | 44*
O=C(O)CCC(=O)CCC(=O)c1ccccc1 | -3 | 0 | -8 | 0 | 35*
COc1cccc(C(=O)Nc2nc(-c3nnn(-c4cccc(Cl)c4C)c3C)ns2)c1 | . | . | -8 | 0 | .
CCCn1cc(S(=O)(=O)c2cc(C)ccc2C)c(=O)c2cc(F)c(N3CCCCCC3)cc21 | . | . | 4 | . | .
Cc1cc(C)cc(OCC(O)CN2CCN(Cc3ccc4c(c3)OCO4)CC2)c1 (stereo unspecified) | -21 | 2 | -21 | -1 | 3
Cc1cc(NNC(=O)c2ccccc2)nc(NNC(=O)c2ccccc2)n1 | 2 | 9 | -23 | 0 | 34*
Cc1c(C(=O)OC2CCCCC2)[nH]c2c1C(=O)CC(c1ccc(C(C)(C)C)cc1)C2 (stereo unspecified) | . | . | 8 | 0 | .
SMILES | D2 PAM-1 | D2 ag-1 | D2 PAM-2 | D2 ag-2 | D2 antag
CC(=O)c1ccccc1OCC(O)CN1CCN(CCN2C(=O)c3cccc4cccc(c34)C2=O)CC1 (stereo unspecified) | -15 | -2 | -23 | -2 | 36*
COc1cccc(N=c2oc3cc(O)ccc3cc2C(=O)NCC2CCCO2)c1 (stereo unspecified) | -4 | -1 | 10 | 0 | 1
CCN(CC)c1ccc(-c2nc(-c3ccco3)no2)cc1[N+](=O)[O-] | . | . | 0 | -1 | .
CCn1cc2nc(SCc3cccc(C(F)(F)F)c3)n(Cc3ccc(C)cc3)c(=O)c2n1 | . | . | 3 | 0 | .
CS(=O)(=O)N1CCN(c2ccccc2NC(=O)c2ccc(Cl)cc2)CC1 | 18 | 3 | -5 | 0 | -10
CC1CC(C)CN(CCOc2ccccc2-c2ccccc2)C1 (stereo unspecified) | -36 | -1 | -29 | -1 | 79*
CC(C)N1CCc2c(sc(NC(=S)NC(=O)c3ccccc3)c2C#N)C1 | -9 | -9 | 1 | 3 | 1
COc1ccc(C)cc1NC(=O)CSc1nc2ccccc2nc1N1CC(C)OC(C)C1 (stereo unspecified) | -2 | -1 | -1 | 0 | 38*
O=C(NCCCN1CCCC1=O)c1ccc2c(c1)NC(=O)C(N1CCOCC1)S2 (stereo unspecified) | 13 | 2 | . | 1 | 33*
COc1ccc(/C=N/NC(=O)c2ccc(CN3c4cccc5cccc(c45)S3(=O)=O)cc2)cc1 | 5 | 0 | 38* | 1 | 3
O=C(CC12CC3CC(CC(Br)(C3)C1)C2)NC1CCCC1 | -3 | 0 | 7 | 1 | 34*
O=S(=O)(c1ccc(OCC(O)CN2CCCC2)cc1)N1CCOCC1 (stereo unspecified) | -6 | 1 | 3 | 0 | 2
COc1ccc(N2CCN(CC(=O)N3N=CCC3c3ccccc3)CC2)cc1 (stereo unspecified) | -3 | 0 | -3 | 0 | 13
CN(C(=O)CSc1nnc(-c2ccccc2)n1C)C1CCS(=O)(=O)C1 (stereo unspecified) | 0 | -2 | 4 | -1 | 9
O=C(NCCc1cnc[nH]1)Nc1cccc(C(F)(F)F)c1 | -65 | -3 | -10 | 0 | 40*
O=C(Cc1ccccc1)N1CCN(c2ncccn2)CC1 | -1 | 4 | 1 | 0 | 0
O=C1C(Cl)=C(NCCc2ccccc2)C(=O)c2ccccc21 | -16 | 2 | . | . | .
CCOc1ccccc1CNC(=O)c1cnc2sc(N(CC)CC)nn2c1=O | . | . | -10 | . | .
O=c1c2sc3ccccc3c2n(Cc2ccc(F)cc2)c(=O)n1Cc1ccccc1 | . | . | -5 | 0 | .
COc1ccc([C@@H](NC(=O)OC(C)(C)C)C(=O)OC(C)(C)C)cc1 | -8 | -4 | 6 | 0 | 11
CC1=CC(C)(C)Nc2ccc(OC(=O)c3ccco3)cc21 | 51* | 7 | 1 | 1 | -3

Screening results from PubChem BioAssay.
